Measurements: PubChem BioAssay (NCATS)
Values without a mark were called inactive. Records with an inconclusive call do not appear. Activity calls are given as the source filed them. Calls follow the shape of the dose curve; as a rule, active = well fitted curve in the direction sought with a large enough effect; inconclusive = small, poorly fitted or top-dose-only effect, or another doubt; inactive = no such curve, though single readings can be large; an effect the other way counts as inactive or inconclusive.

How the values were obtained:
[1] = target: Cytochrome P450 2C9 (Homo sapiens) (UniProt P11712); assay: qHTS Assay for Inhibitors and Substrates of Cytochrome P450 2C9 (AID 883); also: nearly all actives have a fitted effect of over 60% in size; also: potency is read from the fitted curve at half-maximal effect; as to activity change, negative = inhibition: % is scaled to controls: 0 for no effect and ±100 for the full control effect
Sequence of Cytochrome P450 2C9 (Homo sapiens) (P11712 whole entry, looked up): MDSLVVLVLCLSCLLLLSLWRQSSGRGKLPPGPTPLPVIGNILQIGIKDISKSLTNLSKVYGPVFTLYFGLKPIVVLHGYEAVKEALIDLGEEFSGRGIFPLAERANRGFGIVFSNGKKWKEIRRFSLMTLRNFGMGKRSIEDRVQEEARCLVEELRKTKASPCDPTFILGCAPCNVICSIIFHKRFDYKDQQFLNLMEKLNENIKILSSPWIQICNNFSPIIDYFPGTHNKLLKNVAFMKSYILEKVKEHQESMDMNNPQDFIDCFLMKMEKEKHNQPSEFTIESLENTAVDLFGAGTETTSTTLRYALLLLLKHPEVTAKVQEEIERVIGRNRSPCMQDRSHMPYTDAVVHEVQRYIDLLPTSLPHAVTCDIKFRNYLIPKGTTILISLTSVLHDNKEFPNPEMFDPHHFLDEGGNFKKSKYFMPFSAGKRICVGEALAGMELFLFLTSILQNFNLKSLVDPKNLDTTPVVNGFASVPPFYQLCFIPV
Procedure, shortened: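 CYP2C9 deoxyluciferin hydroxylation, 37C, 60 min with NADPH regeneration; 10nM enzyme, 100uM Luciferin-H (KM). Glo detection reagent stopped reaction; luminescence normalized to sulphaphenazole (57uM) full inhibition.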

[2] = target: Alpha-galactosidase (Coffea arabica) (UniProt Q42656); assay: Counterscreen for Glucocerebrosidase Inhibitors: qHTS Assay for Coffee Bean alpha-Galactosidase at pH 4.5 (AID 957);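 also: series mostly up to about 77 µM; plate controls were enzyme alone for no effect and no enzyme for full effect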
Sequence of Alpha-galactosidase (Coffea arabica) (Q42656 whole entry, looked up): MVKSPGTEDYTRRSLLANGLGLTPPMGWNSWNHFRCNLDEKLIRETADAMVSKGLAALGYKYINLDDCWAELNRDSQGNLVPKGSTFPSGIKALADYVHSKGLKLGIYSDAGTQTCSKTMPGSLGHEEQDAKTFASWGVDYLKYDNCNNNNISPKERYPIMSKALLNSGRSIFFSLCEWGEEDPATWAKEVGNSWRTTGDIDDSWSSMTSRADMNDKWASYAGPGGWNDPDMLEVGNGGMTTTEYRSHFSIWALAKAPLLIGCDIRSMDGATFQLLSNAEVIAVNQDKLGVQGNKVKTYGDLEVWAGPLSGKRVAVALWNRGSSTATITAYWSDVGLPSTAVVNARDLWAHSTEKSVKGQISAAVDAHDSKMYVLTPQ
Procedure, shortened: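 Enzyme is added first (2 nM final), then compounds titrated from 0.7 nM to 77 uM, then 80 uM 4-methylumbelliferyl alpha-D-galactopyranoside; after 20 min at room temperature a pH 10 NaOH/glycine stop precedes fluorescence reading at 365/440 nm.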

[3] = target: Alpha-galactosidase (Coffea arabica) (UniProt Q42656); assay: Counterscreen for Glucocerebrosidase Inhibitors: qHTS Assay for Coffee Bean alpha-Galactosidase at pH 5.9 (AID 998);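 also: plate controls were uninhibited enzyme for no effect and no-enzyme basal signal for full effect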
Procedure, shortened: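 In 50 mM citric acid pH 5.9 with 0.005% Tween-20, coffee bean enzyme hydrolyses 80 uM 4-MU alpha-D-galactopyranoside over 20 min at RT. Activity is normalized to controls; AC50 comes from Hill-modelled concentration-response data.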

[4] = target: Cytochrome P450 3A4 (Homo sapiens) (UniProt P08684); assay: qHTS Assay for Inhibitors and Substrates of Cytochrome P450 3A4 (AID 884); also: nearly all actives have a fitted effect of over 50% in size; also: potency is read from the fitted curve at half-maximal effect; as to activity change, negative = inhibition: series mostly up to about 57 µM; % is scaled to controls: 0 for no effect and ±100 for the full control effect
Procedure, shortened: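 Luminescent readout of luciferin produced by CYP3A4 (20 nM) dealkylation of Luciferin-PPXE, 25 uM (its KM). NADPH-driven reaction ran 60 min at RT after 10 min compound preincubation; data scaled to 57 uM ketoconazole as 100% inhibition.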

[5] = target: Cytochrome P450 2D6 (Homo sapiens) (UniProt P10635); assay: qHTS Assay for Inhibitors and Substrates of Cytochrome P450 2D6 (AID 891); also: nearly all actives have a fitted effect of over 60% in size; also: potency is read from the fitted curve at half-maximal effect;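 as to activity change, negative = inhibition: luciferin methyl ether substrate demethylated by CYP2D6 with NADPH regeneration; % is scaled to controls: 0 for no effect and ±100 for the full control effect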
Sequence of Cytochrome P450 2D6 (Homo sapiens) (P10635 whole entry, looked up): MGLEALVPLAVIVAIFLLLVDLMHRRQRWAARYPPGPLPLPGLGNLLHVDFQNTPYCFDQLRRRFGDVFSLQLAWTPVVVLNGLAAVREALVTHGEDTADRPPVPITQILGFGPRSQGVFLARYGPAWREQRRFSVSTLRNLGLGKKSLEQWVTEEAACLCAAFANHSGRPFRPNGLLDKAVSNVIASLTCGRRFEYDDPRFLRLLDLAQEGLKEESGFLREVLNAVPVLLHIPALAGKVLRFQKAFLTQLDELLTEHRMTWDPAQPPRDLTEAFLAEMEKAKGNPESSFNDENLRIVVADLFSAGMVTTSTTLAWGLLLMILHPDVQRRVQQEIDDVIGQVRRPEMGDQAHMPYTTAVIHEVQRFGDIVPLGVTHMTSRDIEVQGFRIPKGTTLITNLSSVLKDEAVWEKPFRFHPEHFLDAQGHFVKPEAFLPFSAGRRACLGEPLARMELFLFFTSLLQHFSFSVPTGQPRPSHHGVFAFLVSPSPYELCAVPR
Procedure, shortened: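 Luminescent read-out of luciferin formed by 5 nM human CYP2D6 demethylating 30 uM Luciferin-ME EGE (Km level) over 60 min at room temperature after NADPH regeneration addition. Data normalized to full inhibition by 1.43 uM quinidine.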

[6] = target: Cytochrome P450 2C19 (Homo sapiens) (UniProt P33261); assay: qHTS Assay for Inhibitors and Substrates of Cytochrome P450 2C19 (AID 899); also: nearly all actives have a fitted effect of over 60% in size; also: potency is read from the fitted curve at half-maximal effect; as to activity, negative = inhibition: % is scaled to controls: 0 for no effect and ±100 for the full control effect
Sequence of Cytochrome P450 2C19 (Homo sapiens) (P33261 whole entry, looked up): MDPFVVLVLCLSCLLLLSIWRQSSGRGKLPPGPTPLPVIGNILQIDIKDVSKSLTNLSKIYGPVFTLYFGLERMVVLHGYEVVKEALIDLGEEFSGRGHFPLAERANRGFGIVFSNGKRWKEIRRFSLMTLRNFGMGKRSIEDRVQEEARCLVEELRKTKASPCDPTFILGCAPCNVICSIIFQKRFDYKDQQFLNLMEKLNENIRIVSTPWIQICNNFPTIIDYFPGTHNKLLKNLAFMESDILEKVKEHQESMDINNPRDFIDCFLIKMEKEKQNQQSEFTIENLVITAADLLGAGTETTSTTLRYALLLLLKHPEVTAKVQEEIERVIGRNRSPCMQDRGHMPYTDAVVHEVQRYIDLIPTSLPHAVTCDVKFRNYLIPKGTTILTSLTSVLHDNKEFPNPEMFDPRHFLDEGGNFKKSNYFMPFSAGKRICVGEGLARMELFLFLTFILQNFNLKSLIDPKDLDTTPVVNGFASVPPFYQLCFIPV
Procedure, shortened: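 In 50mM KPO4, the reaction held 5nM enzyme and KM-level (10uM) Luciferin-H EGE; it ran 60 min at 37C after NADPH regeneration and a 10 min compound preincubation. Luminescence values were scaled to 57uM ketoconazole as complete inhibition.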

[7] = target: Cytochrome P450 3A4 (Homo sapiens) (UniProt P08684); assay: qHTS Assay for Activators of Cytochrome P450 3A4 (AID 885); also: nearly all actives have a fitted effect of over 65% in size; also: potency is read from the fitted curve at half-maximal effect
Procedure, shortened: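 Human CYP3A4 dealkylates Luciferin-PPXE to luciferin, which luciferase detection converts to light. Substrate was at its KM (25uM), buffer 200mM KPO4, reaction 60 min at RT.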

[8] = Confirmation and Secondary Assay for Modulators of Hemoglobin Beta Chain Splicing at IVS2 654 locus (AID 910);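 also: per-well total GFP intensity by laser scanning cytometry after 2-day treatment; % of control where 0% means no effect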
Procedure, shortened: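 HeLa cells stably carrying EGFP interrupted by mutant beta-globin IVS2-654 intron (CMV-driven) were treated with compound for 2 days at 37C; corrected splicing was scored as total peak GFP intensity per well (488 nm excitation, 500-520 nm emission).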

[9] = Confirmation and Secondary Assay for Modulators of Hemoglobin Beta Chain Splicing at IVS2 705 locus (AID 930);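 also: HeLa cells stably expressing the EGFP-705 splicing reporter; GFP fluorescence per well restored by corrected splicing of the IVS2-705 intron in EGFP; series mostly up to about 46 µM; % of control where 0% means no effect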
Procedure, shortened: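 Assay measures total GFP intensity per well in HeLa EGFP-705 cells after 2 days with compound; mis-splicing normally truncates EGFP, so fluorescence indicates corrected splicing.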

Nc1nc(N)c2nc(CNc3ccc(C(=O)N[C@H](CCC(=O)O)C(=O)O)cc3)cnc2n1
Potency [1]: inactive
outcome [2]: inactive
outcome [3]: inactive

CCC1CN2CCC1CC2C(Oc1cc2ccccc2c2ccccc12)c1ccnc2ccc(O)cc12 (stereo not drawn)
activity change, negative = inhibition [1]: 22% [at 11.4 µM]
activity change, negative = inhibition [4]: -10.8% [at 11.4 µM]
activity change, negative = inhibition [5]: -1.58% [at 11.4 µM]
activity, negative = inhibition [6]: 16.1% [at 11.4 µM]

COc1ccc2[nH]c(C(=O)c3ccccc3)cc2c1
Potency [4]: 7.94 µM (active)
Potency [7]: inactive

C[C@@]12CCC3c4ccc(O)cc4CCC3C1CCC2O (stereo partly drawn)
Potency [4]: inactive

COc1cc2c3cc1Oc1c(OC)c(OC)cc4c1[C@@H](Cc1ccc(O)c(c1)Oc1ccc(cc1)C[C@@H]3N(C)CC2)N(C)CC4
Potency [4]: 20 µM (active)
Potency [7]: inactive

CC(=O)Oc1ccc(/C=C/c2cc(OC(C)=O)cc(OC(C)=O)c2)cc1
Potency [4]: 10 µM (active)
Potency [7]: inactive
Potency [8]: inactive
outcome [9]: inactive

Cc1ccc2oc(-c3ccccc3)cc(=O)c2c1
Potency [4]: 10 µM (active)
Potency [7]: inactive

CC(=O)[C@]1(O)CCC2C3C=C(Cl)C4=CC(=O)C5CC5[C@@]4(C)C3CC[C@]21C (stereo partly drawn)
Potency [4]: inactive

CC(=O)OC1C[C@]2(C)C(C(C)=O)CCC2C2CCC3=CC(=O)CC[C@@]3(C)C12 (stereo partly drawn)
Potency [4]: 7.94 µM (active)
Potency [7]: inactive

CC(=O)OCC(=O)[C@@]1(O)CCC2C3CC[C@H]4CC(O)CC[C@@]4(C)C3C(=O)C[C@]21C (stereo partly drawn)
Potency [4]: 12.6 µM (active)
Potency [7]: inactive

COC(=O)[C@@H]1C[C@@]2(O)[C@@H](O)[C@@H](O)[C@@H](O)C[C@H]2N1Cc1cccnc1
Potency [4]: inactive

COc1ccc(-c2oc3cc(OC)ccc3c(=O)c2O)cc1
Potency [4]: 12.6 µM (active)
Potency [7]: inactive

CCCCCCCCCC[Si](C)(C)CCC(=O)N[C@@H](Cc1ccc(C)cc1)c1ccccc1
Potency [1]: inactive
outcome [2]: inactive

c1ccc(-c2cc3c(nc2-c2ccccc2)CCNC3)cc1
activity change, negative = inhibition [1]: -10% [at 11.4 µM]
activity change, positive = activation [7]: -45.7% [at 11.4 µM]
activity change, negative = inhibition [5]: 5.57% [at 11.4 µM]
activity, negative = inhibition [6]: 24.9% [at 11.4 µM]

O=C1c2ccccc2-c2cc([N+](=O)[O-])c([N+](=O)[O-])cc21
Potency [4]: 0.501 µM (active)
activity change, positive = activation [7]: -119% [at 11.4 µM]
Potency [5]: 3.16 µM (active)
Potency [6]: 0.398 µM (active)

N#CC(C#N)=NNc1cccc(Cl)c1
Potency [4]: 1.26 µM (active)
Potency [7]: inactive

O=c1c2ccccc2c2ccccc2c(=O)n1-c1cc2c3ccccc3ccc2c2ccccc12
Potency [1]: 0.316 µM (active)
Potency [6]: 0.158 µM (active)

CC1(C)CC(N=C=O)CC(C)(CN=C=O)C1 (stereo not drawn)
Potency [4]: 25.1 µM (active)
Potency [7]: inactive

CC1=C(CC[C@H](C)CO)O[C@@H]2C[C@@H]3[C@H]4CC[C@H]5C[C@@H](O)CC[C@]5(C)[C@@H]4CC(=O)[C@@]3(C)[C@@H]12
activity change, negative = inhibition [4]: 87.6% [at 11.4 µM]
Potency [7]: 3.98 µM (active)

COC(=O)[C@H]1C(=O)c2ccccc2O[C@@](C(=O)OC)(c2ccccc2)[C@@H]1c1ccccc1
Potency [4]: 3.98 µM (active)
activity change, positive = activation [7]: -63.3% [at 11.4 µM]

COc1cc2c(cc1OC)C1C(=O)c3c(cc4c(c3O)C=CC(C)(C)O4)OC1CO2 (stereo not drawn)
Potency [4]: 15.8 µM (active)
Potency [7]: inactive

Cc1[nH]cnc1CCN
Potency [4]: inactive

Clc1cc(Cl)c(Cl)c(Cl)c1Cl
Potency [4]: inactive

CCC(C)C(=O)OC1C[C@@]2(C)C(c3ccoc3)OC(=O)CC23OC2(C)OC34C(OC(=O)C(C)C)[C@]3(O)C(OC(=O)C5(C)OC5C)[C@]5(C)CC3(O)[C@](C)(C5CC(=O)OC)C14O2 (stereo partly drawn)
Potency [4]: 2.51 µM (active)
Potency [7]: inactive
Potency [8]: inactive
outcome [9]: inactive

CN1CCc2nc(CO)c(CO)cc2C1
activity change, negative = inhibition [1]: 21.8% [at 11.4 µM]
activity change, negative = inhibition [4]: -11.6% [at 11.4 µM]
activity change, negative = inhibition [5]: -13.1% [at 11.4 µM]
activity, negative = inhibition [6]: 81.3% [at 11.4 µM]

CCCCCCCCCc1ccc(OCCOCCOCCOCCOCCOCCOCCOCCOCCO)cc1
Potency [4]: 31.6 µM (active)
Potency [7]: inactive

O=C1NO[C@H]2[C@@H]1CN[C@@H]2C(=O)O
Potency [4]: inactive

COc1ccc2c(c1)CN([C@H](C)[C@@H]1CC[C@@H]3[C@H]4CC[C@H]5C[C@@H](O)CC[C@@]5(C)[C@H]4CC[C@]31C)CO2
activity change, negative = inhibition [4]: 321% [at 11.4 µM]
Potency [7]: 3.98 µM (active)
Potency [5]: 3.16 µM (active)

c1cc(Cc2cnc[nH]2)ccn1
Potency [4]: 3.98 µM (active)
Potency [7]: inactive

C[C@@]12CC[C@H]3[C@@H](CCC4=CC(=O)CC[C@]43C)[C@H]1CC[C@H]2C(=O)CO
Potency [4]: inactive

CC(C)C1C(=O)N2CCCC2[C@]2(O)O[C@@](NC(=O)[C@@H]3C=C4c5cccc6[nH]cc(c56)C[C@H]4N(C)C3)(C(C)C)C(=O)N12 (stereo partly drawn)
Potency [4]: 1.26 µM (active)
Potency [7]: inactive

COc1cc2c(cc1OC)C1C(=O)c3c(O)cc4c(c3OC1CO2)C=CC(C)(C)O4 (stereo not drawn)
Potency [4]: 15.8 µM (active)
Potency [7]: inactive

CC1Cc2c(cnc3c2CN(C)CC3)CO1 (stereo not drawn)
activity change, negative = inhibition [1]: 12.6% [at 11.4 µM]
activity change, negative = inhibition [4]: -13.4% [at 11.4 µM]
activity change, negative = inhibition [5]: 10.1% [at 11.4 µM]
activity, negative = inhibition [6]: 9.03% [at 11.4 µM]

COc1c(-c2ccccc2)oc2c(ccc3occc32)c1=O
Potency [1]: 1 µM (active)
Potency [7]: inactive
Potency [5]: 10 µM (active)
Potency [6]: 3.98 µM (active)

O=S(=O)(O)c1cc(N=C=S)ccc1/C=C/c1ccc(N=C=S)cc1S(=O)(=O)O
Potency [4]: 12.6 µM (active)
Potency [7]: inactive

CC(=O)OC1CC[C@@]2(C)C3CC(=O)[C@]4(C)C(C(C)=O)=CCC4C3CC[C@H]2C1 (stereo partly drawn)
Potency [4]: inactive
Potency [7]: 5.01 µM (active)

CC1=C2C(=COC(C)C2C)C(=O)C(C(=O)O)=C1O (stereo not drawn)
Potency [4]: 15.8 µM (active)
Potency [7]: inactive

O=C1C=CC(=O)c2c1ccc1c2ccc2ccccc21
Potency [1]: 1.26 µM (active)
Potency [6]: 1.58 µM (active)

Cc1c(N=C=O)cccc1N=C=O
Potency [7]: inactive

CCc1cc2c(nc1CC)CCN(CC/C(C)=N/OC)C2
activity change, positive = activation [7]: -38.7% [at 11.4 µM]

CCCCCCCCCCCCCC(=O)OC1C(C)[C@@]2(O)C(C=C(CO)C[C@]3(O)C(=O)C(C)=C[C@H]23)[C@@H]2C(C)(C)[C@]12OC(C)=O (stereo partly drawn)
Potency [4]: inactive
Potency [8]: inactive
outcome [9]: inactive

COC(=O)[C@@H]1C[C@H]2CC[C@H](O)C[C@H]2N1CC1CC1
Potency [7]: inactive

CC(C)c1cccc(O)c(=O)c1
Potency [7]: inactive

O=C(OC1Cc2c(O)cc(O)cc2OC1c1cc(O)c(O)c(O)c1)c1cc(O)c(O)c(O)c1 (stereo not drawn)
Potency [7]: inactive

CC(=O)O[C@H]1CC[C@@]2(C)[C@@H](CC[C@H]3[C@H]2CC(=O)[C@@]2(C)[C@@H]3C[C@H]3CC(C)=CC(=O)[C@H]32)C1
Potency [7]: 2 µM (active)

C[C@]12CC[C@@H]3C(=CCc4cc(O)ccc43)[C@@H]1CCC2=O
Potency [7]: inactive

CC(C)=CCCC(C)C1CC[C@@]2(C)C3=C(CC[C@@]12C)C1(C)CCC(O)C(C)(C)C1CC3 (stereo partly drawn)
Potency [7]: inactive
